Shown are actives, neighbours in structure and some others; about 1.3% of the full set was active somewhere.
GALR2 ag: GALR2 (human) receptor agonism; GALR2-expressing cells, agonist activation read-out; activation, % (test concentration not listed); 140,000 tested, 0.48% active; O43603; AID 803; in the data active = activation above about 5%, passing the limit was not always enough;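 note: 0% = vehicle buffer wells and 100% = reference agonist at full effect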
Target sequence (O43603 whole entry, looked up): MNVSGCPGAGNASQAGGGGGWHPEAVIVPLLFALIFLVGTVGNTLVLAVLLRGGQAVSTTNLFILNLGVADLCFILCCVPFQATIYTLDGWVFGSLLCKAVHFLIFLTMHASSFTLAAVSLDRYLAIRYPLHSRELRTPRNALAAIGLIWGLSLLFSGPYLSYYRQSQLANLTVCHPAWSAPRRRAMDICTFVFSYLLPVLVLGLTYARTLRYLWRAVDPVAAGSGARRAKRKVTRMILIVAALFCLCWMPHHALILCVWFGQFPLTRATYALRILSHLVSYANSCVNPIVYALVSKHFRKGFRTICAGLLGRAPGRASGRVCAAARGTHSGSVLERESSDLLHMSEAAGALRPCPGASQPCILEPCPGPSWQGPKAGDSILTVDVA
GALR2 blocker: antagonists of human galanin receptor 2 (GALR2). O43603. GALR2-expressing cells, antagonist mode. inhibition, % at 4 µM. 140,000 tested, 0.39% active; in the data active = inhibition above about 27%;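 note: cells stimulated with galanin 1-16 at roughly its EC80; 0% = agonist challenge control and 100% = basal control without agonist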
LYP inh 2: blocks human PTPN22 phosphatase activity. Q9Y2R2. recombinant LYP catalytic domain, DiFMUP fluorescence. inhibition, % at 2 µM. 96,000 tested, 0.21% active. AID 640;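 active = inhibition at 2 µM at or above a set limit, the screen mean plus 3 SD, cut at about 24% in these data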;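 note: 0% = DMSO with enzyme and 100% = enzyme fully blocked by orthovanadate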
S1P2 agonist: agonists of human S1P2 receptor; O95136; AID 729; 97,000 tested, 0.46% active; activation, % at 4.5 µM; S1P2-expressing cell line, agonist reporter read-out; in the data active = activation above about 16%;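 note: 0% = vehicle low control and 100% = maximal reference agonist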
LYP act: LYP (human) phosphatase activation; AID 697; Q9Y2R2; recombinant LYP, DiFMUP fluorescence; 0 = plate median, 100 = signal doubled; activation, % at 2 µM; 96,000 tested, 0.11% active;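 active = activation at 2 µM above a set limit, the mean plus 5 SD, cut at about 37% in these data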
S1P2 blocker: S1P2 (human) receptor antagonism; O95136; cell-based S1P2 antagonist assay, inhibition at 5 uM; inhibition, % at 5 µM; 97,000 tested, 0.21% active; in the data active = inhibition above about 45%;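 note: CRE beta-lactamase reporter cells expressing human S1P2 stimulated with S1P; 0% = agonist at EC80 alone and 100% = agonist plus reference antagonist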
LYP act confirm: LYP (PTPN22) phosphatase activation confirmation; Recombinant LYP, DIFMUP fluorescence; zero set by plate's median compound well; shares compounds with LYP act; activation, % at 2 µM; 100 tested, under 10 active; call rule not given here
Active calls of the source: *; · = no result shown.

SMILES | GALR2 ag | GALR2 blocker | LYP inh 2 | S1P2 agonist | LYP act | S1P2 blocker | others
Cc1cc(C(=O)CN2C(=O)CCC2=O)c(C)n1Cc1ccccc1 | -0.5 | -10.7 | 2.3 | 150.3* | -3.4 | -40.7
COCCCNC(=O)c1ccc(CS(=O)(=O)Cc2cccc(C)c2)o1 | -1.3 | -2.4 | -41.0 | -0.6 | 37.4* | -4.4 | LYP act confirm=7.5
COC(=O)c1cnn(-c2cc(Oc3ccccc3)ncn2)c1N | -1.6 | 0.3 | 10.1 | -5.2 | -5.2 | -8.4
CCCCCn1c(N)c(C#N)c2nc3ccccc3nc21 | 7.9* | -8.5 | 4.8 | 12.5 | -4.2 | -12.0
CCCCOc1ccc(/C(O)=C2/C(=O)C(=O)N(Cc3cccnc3)C2c2ccncc2)c(C)c1 (stereo not given) | -2.5 | 6.1 | · | · | · | ·
CC1CN(C2CCN(S(=O)(=O)c3ccccc3)CC2)CC(C)O1 (stereo not given) | -0.6 | -6.0 | 0.7 | 0.6 | -2.1 | -17.6
Cc1ccc(C)c(OCC(=O)N/N=C/c2c(C)nn(-c3ccccc3)c2Cl)c1 | -2.1 | 10.4 | 28.0* | -3.2 | -29.0 | -21.2
Cc1cccc(CS(=O)(=O)Cc2ccc(C(=O)NCc3ccco3)o2)c1 | -1.0 | -3.1 | 0.3 | -3.6 | -3.4 | 13.8
CCN(CC)c1ccc(/C=N/N(c2ccccc2)c2ccccc2)c(O)c1 | 0.5 | 9.0 | · | · | · | ·
O=C(NC(Cc1ccc2c(c1)OCO2)C(=O)NC(Cc1ccccc1)C(=O)O)c1ccccc1 (stereo not given) | -2.2 | 1.2 | -10.4 | -1.9 | 13.0 | 2.1
O=c1cc(-c2c(F)c(F)c(F)c(F)c2F)oc2c(F)c(F)c(F)c(F)c12 | -0.9 | 69.2* | · | · | · | ·
O=C(NCCc1cccs1)C1CC(c2ccccc2[N+](=O)[O-])=NO1 (stereo not given) | -3.1 | -2.2 | 3.0 | -3.5 | -0.5 | 13.1
CCOc1ccc(-c2nc(-c3ccncc3)no2)cc1OCC | -2.1 | -1.5 | 1.5 | 0.3 | -2.8 | -15.1
CCOC(=O)C(=Cc1ccc(F)cc1)C(=O)OCC | 0.4 | 16.8 | 3.8 | -4.7 | 0.3 | 39.0
COc1cc(OC)cc(C(=O)Nc2ccccc2C(=O)N2CCCC2)c1 | -0.5 | 2.3 | 51.5* | -1.1 | -50.8 | 26.8
CN(C)/C=C/C(=O)c1ccc(F)cc1 | -1.7 | -2.3 | 26.2* | -6.0 | -23.1 | 15.1
COC(=O)c1ccc2c(c1O)C(=O)c1ccccc1C2=O | -1.8 | -5.9 | -47.7 | -0.2 | 45.7* | 2.2 | LYP act confirm=2.7
CCOC(=O)c1ccc(NC(=O)Nc2ccc(F)cc2)cc1 | -0.4 | -6.4 | 6.1 | 22.2* | -3.8 | 19.2
COc1cc(NC(=O)C2CCCCC2)c(OC)cc1NC(=O)c1ccco1 | -2.0 | 9.1 | 9.3 | -7.0 | -9.9 | 23.0
COc1ccccc1C(=O)N1CCCN(C(=O)c2ccccc2OC)CC1 | -0.3 | -8.7 | -5.3 | 37.3* | 9.0 | 4.2
Nc1nc(Cl)cc(N2CCC(c3cc(-c4ccc(Cl)cc4)n[nH]3)CC2)n1 | -0.6 | 6.0 | -2.3 | -8.9 | 6.6 | 81.6*
O=S1(=O)C=C(Sc2nc3cc(Cl)ccc3o2)c2ccccc21 | -1.0 | 9.9 | -2.5 | -10.6 | -0.9 | 94.0*
CCN(CC(=O)NC(c1ccccc1)c1ccccc1)Cc1nc2ccccc2c(=O)[nH]1 | -0.9 | -1.8 | -2.4 | -6.9 | 2.3 | 1.9
C=CCn1c(SCC(=O)Nc2c(C)nn(Cc3ccccc3)c2C)nnc1C(O)c1ccccc1 (stereo not given) | -2.4 | 1.8 | -49.2 | -4.2 | 42.8* | 1.8 | LYP act confirm=-0.8
COc1cc(/C=C(\C#N)c2nc3ccc(C)cc3[nH]2)c([N+](=O)[O-])cc1OC | -2.0 | 8.0 | 6.2 | 18.3* | -3.1 | -3.1
CC(C)c1onc(C(=O)N2CCN(Cc3ccccc3)CC2)c1[N+](=O)[O-] | -0.3 | -8.7 | · | · | · | ·
COc1cc2c(cc1NC(=O)c1cc(-c3ccccn3)nc3ccccc13)oc1ccccc12 | 0.6 | 2.7 | · | · | · | ·
COc1ccc(C2C3=C(CCCC3=O)Nc3nc(-c4cc(OC)c(OC)c(OC)c4)nn32)cc1OC (stereo not given) | -0.1 | -0.3 | -4.3 | 6.0 | 3.5 | -7.7
Cc1[nH]c2ccccc2c1C(=O)Cn1c(=O)oc2ccccc21 | 1.1 | -0.6 | -13.6 | 3.9 | 14.3 | -21.7
CCc1nc(SCc2nc3ccccc3[nH]2)c2oc3ccccc3c2n1 | -0.2 | -4.2 | -6.7 | 35.9* | 7.7 | -32.6

Screening results from PubChem BioAssay.
